# Source: ChEMBL document CHEMBL4513143, “CO-ADD screening of University of Natural Resources and Life (Austria) compounds”
# Potency and affinity values are given separately.
# Tests used:
# Staphylococcus aureus = conditions: Concentration 32 ug.mL-1; ASSAY_TEST Inhibition of Bacterial Growth; detection method Absorption (OD600); MEDIA CAMHB; plate type 384well; NBS; CORNING #3640; time 18 hr
# Escherichia coli = conditions: Concentration 32 ug.mL-1; ASSAY_TEST Inhibition of Bacterial Growth; detection method Absorption (OD600); MEDIA CAMHB; plate type 384well; NBS; CORNING #3640; time 18 hr
SMILES,Inhibition (Staphylococcus aureus) [%],Inhibition (Escherichia coli) [%]
CCN(CC)CC.O=P(O)(O)OC1C[C@@H](O)[C@H](O)[C@@H]([C@H](O)CO)O1 (stereo not given in full),23.92,21.41
CCN(CC)CC.C[C@@H](CC1O[C@H]([C@@H](O)CO)[C@@H](O)[C@H](O)[C@@H]1O)OP(=O)(O)OC[C@H]1O[C@@H](n2cnc3c(N)ncnc32)[C@H](O)[C@@H]1O (stereo not given in full),27.76,16.43
OC[C@@H](O)[C@H]1OC(O)C[C@@H](O)[C@@H]1O (stereo not given in full),21.66,15.99
CCN(CC)CC.C[C@H](CC1O[C@H]([C@H](O)CO)[C@@H](O)[C@H](O)[C@@H]1O)OP(=O)(O)OC[C@H]1O[C@@H](n2cnc3c(N)ncnc32)[C@H](O)[C@@H]1O (stereo not given in full),30.75,16.06
CCN(CC)CC.C[C@@H](CC1O[C@H]([C@H](O)CO)[C@@H](O)[C@H](O)[C@@H]1O)OP(=O)(O)OC[C@H]1O[C@@H](n2cnc3c(N)ncnc32)[C@H](O)[C@@H]1O (stereo not given in full),27.38,10.57
CCN(CC)CC.C[C@H](CC1O[C@H]([C@@H](O)CO)[C@@H](O)[C@H](O)[C@@H]1O)OP(=O)(O)O (stereo not given in full),23.43,26.24
CCN(CC)CC.C[C@@H](CC1O[C@H]([C@@H](O)CO)[C@@H](O)[C@H](O)[C@@H]1O)OP(=O)(O)O (stereo not given in full),24.59,26.95
N.O=C(O)C1(O)C[C@@H](O)[C@H](O)[C@@H]([C@@H](O)CO)O1 (stereo not given in full),25.6,22.94
CCN(CC)CC.C[C@H](CC1O[C@H]([C@@H](O)CO)[C@@H](O)[C@H](O)[C@@H]1O)OP(=O)(O)OC[C@H]1O[C@@H](n2cnc3c(N)ncnc32)[C@H](O)[C@@H]1O (stereo not given in full),25.31,11.12
CC(=O)CC1O[C@H]([C@@H](O)CO)[C@@H](O)[C@H](O)[C@@H]1O (stereo not given in full),21.72,24.3
